Laboratory results reported in PubChem BioAssay AID435005 (Broad Institute, 2010).
Out of some 300,000 compounds screened, about 2,400 (0.8%) were called active. The list comes from a sample in which actives are over-represented; it also holds similar structures and randomly drawn compounds. A number with no mark means an inactive call.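 How the source made its calls: active means Every replicate reaches about 75%, or at least half do and their mean reaches it too (limit read from the data); inconclusive means At least half of replicates reach the limit but their mean does not; inactive means Under half of replicates reach the limit.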

test: inhibitors of cytokine-induced beta cell apoptosis, primary screen, luminescence (AID 435005); details: INS-1E cytokine-induced death, ATP luminescence, 48 h; hits give high values; percent of positive-control rescue, neutral wells zero; concentration not given here;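 further: 0% = cytokine-treated negative control wells and 100% = positive control rescue; higher means more ATP so stronger rescue from cytokine killing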

Structure (SMILES) | protection from apoptosis
Cc1ccc(-c2nn(-c3ccccc3)cc2/C=C/C(=O)Nc2cccc(S(N)(=O)=O)c2)cc1 | 120% (active)
CC(C)(C)c1cc(C(=O)N/N=C/c2ccc([N+](=O)[O-])s2)n[nH]1 | 111% (active)
CCCOc1ccc(C(=O)NCCc2ccccc2)cc1 | 9.99%
O=C1NC(Cc2ccc(O)cc2)c2nc3ccc(Cl)cc3c(=O)n2-c2ccccc21 (stereo not drawn) | -3.47%
COC(=O)c1sc(-c2ccc(C(C)(C)C)cc2)cc1NC(=O)/C=C/C(=O)O | 99.2% (active)
Cc1ccc(Oc2nc(-c3ccccn3)nc3ccccc23)cc1 | 101% (active)
CC(=O)C[C@H](O)CC(=O)[C@@H]1OC(=O)[C@@H](C)C/C=C\Cc2ccccc21 | -6.43%
CCc1ccc(-c2nn(-c3ccccc3)cc2CSC(=N)N)cc1 | 89.4% (active)
COc1cc(NC(=O)c2[nH]cnc2C(N)=O)cc(C(=O)Nc2cccc(C(F)(F)F)c2)c1 | 114% (active)
CCn1nc(C(=O)NNS(=O)(=O)c2cc(/C=C/C(=O)O)cc(OC)c2OC)c2ccccc2c1=O | 0.598%
Cc1ccc(/C=C/C(=O)OCC(=O)NCc2ccc(Cl)cc2)o1 | 0.631%
Oc1ccc(CN2CCN(c3ncccn3)CC2)cc1 | -1.21%
O=C(Nc1cccc(S(=O)(=O)NC2=NCCC2)c1)c1ccc(F)cc1F | -5.38%
O=C(Nc1cc(S(=O)(=O)Nc2ccc(Cl)cc2)ccc1O)c1ccc(F)cc1F | 3.17%
CC(C)(C)C(=O)Nc1ccc(C(=O)N/N=C/c2ccccc2OC(=O)c2ccc(Cl)cc2Cl)cc1 | 87.8% (active)
O=C(CN1C(=O)NC2(CCCCCC2)C1=O)NCc1ccc(F)cc1 | -3.82%
Cc1cc(C)cc(OCC(=O)Nc2ccc(N3CCOCC3)cc2N2CCOCC2)c1 | 1.95%
Cc1ccc(C(=O)NCCNC(=O)c2cnccn2)cc1 | -7.48%
CC(=O)NC(=S)Nc1ccc(NC(=O)c2cccnc2)cc1 | -1.43%
Cc1cc(N/N=C\c2ccc(Br)cc2)nc(-n2nc(C)cc2C)n1 | 101% (active)
Cc1cc(NC(=O)COC(=O)/C=C/c2ccc(C)o2)no1 | -0.145%
CCCCCCc1cc2cc(-c3nnc(-c4ccccc4)o3)c(=O)oc2cc1O | 119% (active)

Structure (SMILES) | protection from apoptosis
Cc1ccc(-n2nc3cc(C)c(NC(=O)c4cccnc4)cc3n2)cc1 | -1.41%
O=C(NCc1ccc2c(c1)OCO2)c1cc([N+](=O)[O-])ccc1N1CCOCC1 | 12.9%
CCOC(=O)c1cnc(-n2nc(C)cc2C)nc1NNc1cc(C)nc(-c2ccccc2)n1 | 84.8% (active)
C=CC[C@@H](CC(=O)N[C@H](CO)Cc1ccccc1)C(=O)N[C@@H](COC(=O)[C@@H](CC=C)Cc1ccc(F)cc1)Cc1c[nH]c2ccccc12 | 2.3%
Fc1cc(F)c2nc(Nc3nc4c(F)cccc4s3)sc2c1 | 103% (active)
COc1ccc(-c2c(C#Cc3ccsc3)c3cc(-c4ccc(CN5CCOCC5)cc4)ccc3n2C)cc1 | -5.34%
CCOc1ccc(-n2c(O)c(/C=N/Nc3nc(C)cc(C)n3)c3ccccc3c2=O)cc1 | 83.2% (active)
O=C(CSc1ccccc1)Nc1cccc(S(=O)(=O)N2CCCCC2)c1 | -5.41%
Cc1cc(S(=O)(=O)NC2CCCCC2)ccc1OCC(=O)NCc1cccnc1 | 6.11%
Cc1ccc(CC(=O)Nc2ccc(S(=O)(=O)N3CCOCC3)cc2)cc1C | 0.192%
CCC(=O)NC(Nc1nc2ccc(C)cc2s1)(C(=O)OC)C(F)(F)F (stereo not drawn) | -2.12%
O=C(Cn1cnc2c(OCc3ccccc3)ncnc21)NCc1nc2ccccc2[nH]1 | -9.45%
CN1CCN(c2nc3c(c(=O)[nH]c(=O)n3C)n2Cc2cccc3ccccc23)CC1 | 2.14%
COc1ccc(C(=O)O)cc1S(=O)(=O)NC1CCN(Cc2ccccc2)CC1 | -4.08%
COc1ccc(NC(=O)N(C)C[C@H]2Oc3ccc(NC(=O)C4CC4)cc3C(=O)N([C@H](C)CO)C[C@@H]2C)cc1 | -3.33%
COc1ccc(OC)c(-c2csc(NC(=O)COC(=O)C3CC3)n2)c1 | -4.15%
Clc1ccc(N/N=C/c2cccs2)nn1 | -1.26%
CCOc1ccccc1C1CC(c2ccccc2)Nc2nc(N)nn21 (stereo not drawn) | 2.14%
Cc1ccc(-n2ncc3c2CCCC3NC(=O)c2cnccn2)cc1C (stereo not drawn) | 2.44%
CCc1ccc(-n2c(SCc3cc(=O)n4cc(Br)ccc4n3)nc3[nH]ncc3c2=O)cc1 | 16.3%
Cc1ccc(/C=C/C(=O)Nc2ccc([N+](=O)[O-])c(NC(=O)/C=C/c3ccc(C)o3)c2)o1 | 2.69%
COc1c(O)ccc2c1CN1CCc3cc4c(cc3C1C2)OCO4 (stereo not drawn) | -2.11%

Structure (SMILES) | protection from apoptosis
Cc1ccccc1NCC(=O)N/N=C\c1ccc([N+](=O)[O-])s1 | 3.12%
Cc1ccc(S(=O)(=O)N(C)CC(=O)NCC(c2ccc(F)cc2)N2CCOCC2)cc1 (stereo not drawn) | -2.01%
CN(c1ccccc1)S(=O)(=O)c1ccc(C(=O)N2CCN(c3ccccc3Cl)CC2)cc1 | 3.55%
CC(C)(C)OC(=O)N/N=C/c1cn(-c2ccccc2)nc1-c1cccnc1 | 2.76%
Cc1cc(C)n(-c2c(F)c(F)c(COC(=O)c3ccccc3)c(F)c2F)n1 | 3.67%
Oc1ccccc1CN1CCN(C(c2ccccc2)c2ccccc2)CC1 | 0.217%
CCCN(CC(=O)Nc1ccccc1C)C(=O)c1ccc2[nH]c3c(c2c1)CC(C)CC3 (stereo not drawn) | 8.11%
CCOC(=O)/C(=C\c1ccc([N+](=O)[O-])cc1)C(=O)c1cc(C(C)=O)c(Nc2ccccc2)s1 | 107% (active)
CC(C)n1cnc2c(NCc3ccccc3)cc(N[C@@H](CO)Cc3ccccc3)cc21 | 135% (active)
CCOC(=O)c1cnc(-c2ccccc2)nc1Oc1ccc(C)cc1 | -3.84%
CCn1c(=O)c([N+](=O)[O-])c(NCc2ccc3c(c2)OCO3)c2ccccc21 | 1.81%
COc1ccccc1OCCNc1cc(N2CCOCC2)ccc1[N+](=O)[O-] | -8.92%
O=C(Nc1cc(S(=O)(=O)N2CCCCC2)ccc1Cl)C1COc2ccccc2O1 (stereo not drawn) | 3.53%
Cc1cc(C)nc(N/N=C/c2c(CO)cnc(C)c2O)n1 | -3.01%
Cc1ccc(S(=O)(=O)N2CCN(C(=O)Cn3c(=O)cnc4ccccc43)CC2)c(C)c1 | 3.1%
O=C(OCCN1C(=O)c2ccccc2C1=O)[C@@H]1CC(O)CN1S(=O)(=O)c1ccccc1[N+](=O)[O-] (stereo partly drawn) | 4.37%
O=C(O)c1ccc(N/N=C/c2cn(-c3ccccc3)nc2-c2cccs2)cc1 | -0.771%
O=C(/C=C/c1cccc([N+](=O)[O-])c1)N1CCN(Cc2ccccc2)CC1 | -1.33%
CC(C)(C)OC(=O)C[C@H]1C/C=C\C[C@@H](CC(=O)N[C@H](CO)Cc2ccccc2)C(=O)NC[C@@H](c2ccccc2)OC1=O | 6.61%
Cc1ccc(S(=O)(=O)N(C)C)cc1NC(=O)CN1c2cccc3cccc(c23)S1(=O)=O | -0.228%
O=C(Nc1nnc(-c2ccccc2)o1)c1cccc(S(=O)(=O)N2CCOCC2)c1 | 5.19%
CN(C(=O)c1cccc(NC(=O)Cc2ccc([N+](=O)[O-])cc2)c1)C1CCC1 | -5.07%

Structure (SMILES) | protection from apoptosis
COc1cc(/C=C/C(=O)OCC(=O)c2ccccc2)cc(OC)c1OC | -3.69%
CCc1cccc(CC)c1NC(=S)Nc1ccc2cn[nH]c2c1 | -5.93%
O=C(C[C@H]1C/C=C\C[C@@H](NC(=O)OCC2c3ccccc3-c3ccccc32)C(=O)O[C@@H](c2ccccc2)CNC1=O)N[C@H](CO)Cc1ccccc1 | 54.4%
N/C(=N\OC(=O)Nc1ccc(Cl)c(Cl)c1)c1ncc(C(F)(F)F)cc1Cl | -13.2%
Cc1ccccc1NC(=O)CSC(=O)c1ccccc1 | -2.98%
CCOC(=O)C1CCN(CC(=O)Nc2ccc(OC)c(S(=O)(=O)N3CCCCC3)c2)CC1 | 0.731%
Cc1ccc(CNC(=O)COC(=O)C2CCC2)cc1 | -16.3%
O=C(Cc1ccccc1)Nc1ccc(NC(=O)c2cccnc2)cc1 | -0.0371%
CC(NC(=O)COC(=O)Cn1cc(C(F)(F)F)ccc1=O)c1ccccc1 (stereo not drawn) | 1.74%
CC(=O)N1CCCc2cc(S(=O)(=O)N3CCCC(C(=O)NCc4ccc(Cl)cc4)C3)ccc21 (stereo not drawn) | 4.03%
Cc1cc(NC(=O)CN2C(=O)NC(CC(C)C)C2=O)no1 (stereo not drawn) | -6.09%
COc1cccc2c(N/N=C/c3ccco3)cc(C)nc12 | 0.451%
CCOC(=O)c1ccc(NC(=O)Cn2cnc3cc(C)c(C)cc32)cc1 | 105% (active)
CCN(C[C@H]1N[C@@](CC)(C(=O)OC)[C@H]2C(=O)N(Cc3ccccc3)C(=O)[C@@H]12)S(=O)(=O)c1ccccc1 | -2.88%
COc1ccc(C(=O)NC2CCCc3c2cnn3-c2cccc(C)c2C)c(OC)n1 (stereo not drawn) | 32.4%
COc1cc(NC(=O)c2cncc(-c3ccc(C#N)cc3)c2)cc(C(=O)Nc2cccc(C(F)(F)F)c2)c1 | 23.5%
CC(C(=O)N1CCc2ccccc21)N(C)CC(=O)Nc1ccc(F)cc1 (stereo not drawn) | 6.77%
CC(=O)NCCC(=O)Nc1nc(-c2ccc3c(c2)OCCO3)cs1 | -3.86%
C=CCC1(CC=C)CCCN1C(=O)c1cc(COc2ccc(-n3cncn3)cc2)on1 | 104% (active)
O=C(NCCc1ccco1)c1ccc(OCc2cn3ccccc3n2)cc1 | 1.94%
CC(C)NC(=O)Nc1cccc2c1O[C@H](CN(C)S(=O)(=O)c1cccs1)[C@@H](C)CN([C@H](C)CO)C2=O | -19%
Cc1cccc(NC(=S)Nc2ccc3cn[nH]c3c2)c1 | 124% (active)
